Compound activity deposited in PubChem BioAssay by Broad Institute.
YB-1 expression – YB-1 expression inhibition; delta delta Cp (YB-1 minus CDIP) (test concentration not listed); U2OS, qRT-PCR YB-1 vs CDIP delta delta Cp, 16 h; hits give high values; zero = DMSO, each unit about twofold; hit rate 0.37% among 30,000;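 active means delta delta Cp rounded down to an integer at or above 3, about 3 SD of DMSO wells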;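 further: higher means less YB-1 transcript or more CDIP transcript relative to DMSO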
U2OS ROS induce – cancer cell ROS induction. U2OS ROS induction, H2DCF-DA fluorescence. ROS induction (% of piperlongumine), % at 10 µM. hit rate 2% among 46,000. AID 624156; in the data active means ROS induction above about 79%, passing the limit was not always enough;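 further: 0% = DMSO vehicle median and 100% = reference compound median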
An asterisk follows results filed as active; . = not tested or not shown. A selection: hits, their analogues and other compounds. The true share with any hit is near 2.1%.

SMILES	YB-1 expression	U2OS ROS induce
CC(C)c1cc2c(cc1O)[C@@]1(C)C[C@@H](O)CC(C)(C)C1CC2 (some centres not stated)	4.47*	4.8
Fc1ccc(C(OCCN2CCN(CCCc3ccccc3)CC2)c2ccc(F)cc2)cc1	0.823	1.5
C/C1=C/C(=O)O[C@@H]2C[C@@H](CC[C@H](C)/C=C\CC1)O[C@@](O)([C@@H]1CSC(=O)N1)C2	0.0415	13.1
C=C1C(=O)O[C@@H]2/C=C(/C)CC/C=C(/C)C[C@@H](OC(=O)/C(=C/CO)CO)C12 (some centres not stated)	-0.0762	66.3
C[C@]12CC[C@H](O)C[C@H]1CC[C@@H]1[C@@H]2CC[C@]2(C)[C@@H](c3ccc(=O)oc3)CC[C@]12O	-0.0337	-5.9
Cn1c(CCN)nc2ccccc21	.	15.5
C[C@@H]1O[C@@H](O[C@H]2[C@H](O)[C@@H](O)[C@H](O[C@@H]3C=C4CC[C@@H]5C(CC[C@]6(C)[C@@H](c7ccc(=O)oc7)CC[C@]56O)[C@@]4(C)CC3)O[C@@H]2CO)[C@H](O)[C@H](O)[C@H]1O (some centres not stated)	-0.405	60.6
CC(C)c1cc2c(cc1O)[C@@]1(C)C[C@@H](O)CC(C)(CO)C1CC2 (some centres not stated)	-0.136	-0.9
CCC(C)[C@H]1O[C@]2(C=C[C@@H]1C)C[C@@H]1C[C@@H](C/C=C(\C)[C@@H](OC3C[C@H](OC)C(O[C@H]4C[C@H](OC)[C@@H](O)[C@H](C)O4)[C@H](C)O3)[C@@H](C)/C=C/C=C3\CO[C@@H]4[C@H](O)C(C)=C[C@@H](C(=O)O1)[C@]34O)O2 (some centres not stated)	0.195	36.1
COc1ccc(Cl)cc1NC1=NCC(C)S1 (configuration not stated)	10.3*	-7.6
C[C@@H]1O[C@@H](OC2CCC3(C)C4CCC5(C)C(C6=CC(=O)OC6)CCC5(O)C4CC[C@H]3C2)[C@H](O)[C@H](O)[C@H]1O (some centres not stated)	2.08	8.1
C=CCN1C(=O)/C(=C/c2cc(C)n(-c3ccccn3)c2C)C(=O)NC1=S	-0.128	112.9*
C[C@H]1O[C@@H](O[C@H]2[C@@H](O)C[C@H](O[C@H]3[C@@H](O)C[C@H](O[C@H]4CC[C@@]5(C)[C@H](CC[C@@H]6[C@@H]5CC[C@]5(C)[C@@H](C7=CC(=O)OC7)CC[C@]65O)C4)O[C@@H]3C)O[C@@H]2C)C[C@H](O)[C@@H]1O	0.0212	114.2*
O=C1CC=C2C3CC4N(CCC45c4ccccc4N1C25)C/C3=C/CO (configuration not stated)	10.4*	-0.7
CO[C@H]1[C@H](O)[C@H](O[C@H]2CC[C@]3(C)C4CC[C@]5(C)[C@H](C6=CC(=O)OC6)CC[C@]5(O)C4CC[C@@H]3C2)O[C@@H](C)[C@@H]1O[C@@H]1O[C@H](CO[C@@H]2O[C@H](CO)[C@@H](O)[C@H](O)[C@H]2O)[C@@H](O)[C@H](O)[C@H]1O (some centres not stated)	-0.0888	5.7
COc1cc[n+](OC(=O)N2CCCCC2)c(C)c1	.	-4.9
O=C1NC(=O)N(c2ccccc2)C(=O)/C1=C/c1ccco1	-0.124	83.0*
C[C@H]1OC(O[C@H]2[C@@H](O)CC(O[C@H]3[C@@H](O)C[C@H](O[C@H]4CC[C@]5(C)C6CC[C@]7(C)[C@@H](C8=CC(=O)OC8)[C@@H](O)C[C@]7(O)[C@@H]6CC[C@@H]5C4)O[C@@H]3C)O[C@@H]2C)C[C@H](O)C1O (some centres not stated)	0.242	2.5
c1ccc(CCCN2CCN(CCOC(c3ccccc3)c3ccccc3)CC2)cc1	22.3*	23.4
COC1CC(OC2C(C)OC(OC3C(C)OC(OC4C(C)OC(O[C@H]5CC[C@@]6(C)C(=CC[C@]7(O)C6CC(OC(=O)c6ccccc6)[C@@]6(C)[C@]7(O)CC[C@@]6(O)C(C)=O)C5)CC4OC)CC3OC)CC2OC)OC(C)C1O (some centres not stated)	0.218	20.1
CC[C@@H]1/C=C\C=C\C[C@H](C)C(O)[C@](C)(O)C(=O)[C@H](C)C(O)[C@H](C)C(=O)[C@H](C)[C@@H](O)[C@H](C)/C=C/C(=O)O[C@H]2[C@@H](C)[C@@H](CC1)O[C@@]1(CC[C@@H](C)[C@@H](C[C@H](C)O)O1)[C@@H]2C (some centres not stated)	-0.568	132.8*
C=C1[C@@H](C)[C@H]2[C@H](Cc3ccccc3)NC(=O)[C@]23[C@H](OC(C)=O)C=C[C@](C)(O)C(=O)[C@@H](C)C/C=C/[C@H]3[C@@H]1O	-0.0993	23.0
CC[C@]12C=CCN3CC[C@@]4(c5ccc(OC)cc5N(C)[C@H]4[C@@](O)(C(=O)OC)[C@@H]1OC(C)=O)[C@@H]32	-0.11	117.3*
CC(=O)O[C@@H](c1nc2ccccc2c(=O)n1[C@@H]1C[C@@]2(OC1=O)c1ccccc1N1C(=O)[C@H](C)N(O)[C@@H]12)C(C)C	-0.369	12.8
O=C(CCNS(=O)(=O)c1ccccc1)Nc1ccc(Br)cc1C(=O)c1ccccc1	.	-2.9
O=C1NC(=O)C(=C/C=C/c2ccccc2)C(=O)N1	0.172	-7.2
O=C1NC(=O)C(CCc2ccncc2)(CCc2ccncc2)C(=O)N1c1ccccc1F	.	-12.7
